{"source": "PubChem BioAssay (NCATS)", "note": "Results filed as inconclusive are left out. Where a call stands in place of a potency, no number is given. The source made the active and inactive calls. Calls come from the whole dose curve; as a rule, active = well fitted inhibition curve with a large enough effect; inconclusive = small, poorly fitted or top-dose-only effect; inactive = flat fitted curve, though single readings scatter. Potency is the fitted concentration of half-maximal effect."}
{"tested_on": "CP250", "assay": "qHTS profiling for inhibitors of Plasmodium falciparum proliferation (AID 504749); note: nearly all actives have a fitted effect of over 60% in size", "conditions": "P. falciparum in erythrocytes, SYBR Green DNA, 72 h; series mostly up to 28.7 µM", "procedure,_shortened": "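SYBR Green fluorescence of parasite DNA, read after lysis and overnight dark incubation, measured growth over 72 h in erythrocyte culture at 0.3% parasitemia and 2.5% hematocrit. Data normalised to DMSO and 0.29 uM artemisinin, with plate-drift correction.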"}
{"smiles": "CC(C)=O", "Potency": "inactive"}
{"smiles": "O=C(Nc1ccc(Br)cc1)c1cc(Br)c(Br)s1", "Potency": "inactive"}
{"smiles": "CCN(CC)CCOc1ccc(-c2nc3cc(Cl)ccc3s2)cc1", "Potency": "inactive"}
{"smiles": "CCNC(=O)[C@@H]1CCCN1C(=O)[C@H](CCCN=C(N)N)NC(=O)[C@H](CC(C)C)NC(=O)[C@@H](Cc1c[nH]c2ccccc12)NC(=O)[C@H](Cc1ccc(O)cc1)NC(=O)[C@H](CO)NC(=O)[C@H](Cc1c[nH]c2ccccc12)NC(=O)[C@H](Cc1cnc[nH]1)NC(=O)[C@@H]1CCC(=O)N1", "Potency": "8.91 µM (active)"}
{"smiles": "O=C1CSC2(CCN(CCCN3c4ccccc4Sc4ccc(Cl)cc43)CC2)N1", "Potency": "inactive"}
{"smiles": "CCCCCC(CC)COC(=O)CC(C(=O)OCC(CC)CCCC)S(=O)(=O)O", "note": "(centres undefined)", "Potency": "inactive"}
{"smiles": "O=CCCCC=O", "Potency": "inactive"}
{"smiles": "CCCCC(=O)O[C@]1(C(=O)CO)[C@H](C)C[C@H]2[C@@H]3CCC4=CC(=O)C=C[C@]4(C)[C@@]3(F)[C@@H](O)C[C@@]21C", "Potency": "inactive"}
{"smiles": "CC1=C(/C=C/C(C)=C/C=C/C(C)=C/C=C/C=C(C)/C=C/C=C(C)/C=C/C2=C(C)C(=O)CCC2(C)C)C(C)(C)CCC1=O", "Potency": "inactive"}
{"smiles": "CC(=O)Oc1cc(C)c(OC(C)=O)c2ccccc12", "Potency": "7.94 µM (active)"}
{"smiles": "CN1C(=O)CN2CCc3ccccc3C2c2cc(Cl)ccc21", "note": "(centres undefined)", "Potency": "inactive"}
{"smiles": "CC(C)N=c1cc2n(-c3ccc(Cl)cc3)c3ccccc3nc-2cc1Nc1ccc(Cl)cc1", "Potency": "inactive"}
{"smiles": "CC[C@@]1(O)C(=O)OCc2c1cc1n(c2=O)Cc2cc3c([N+](=O)[O-])cccc3nc2-1", "Potency": "12.6 µM (active)"}
{"smiles": "O=C(O)c1cc(=O)c2c3nc4ccccc4oc-3cc(=O)c2[nH]1", "Potency": "inactive"}
